According to the antibiotic and cytotoxicity screens of Wong et al. (2023):
Screen size: about 39,000 compounds; about 1,500 (3.8%) were called active. The entries come from a sample that favours actives as a whole.

Tested on: HSkMC (human skeletal muscle cells)
Assay: cytotoxicity call (relative viability < 0.9)
Conditions: 10 µM

SMILES	cytotoxicity call
C[C@H]1CN([C@@H](C)CO)C(=O)c2cccc(NC(=O)Nc3ccc(C(F)(F)F)cc3)c2O[C@H]1CN(C)S(=O)(=O)c1ccc(Cl)cc1	active
COc1ccc(S(=O)(=O)N(C)C[C@@H]2Oc3ccc(NS(=O)(=O)c4cn(C)cn4)cc3C(=O)N([C@@H](C)CO)C[C@@H]2C)cc1	inactive
COc1ccc(NC(=O)Nc2ccc3c(c2)C(=O)N([C@H](C)CO)C[C@H](C)[C@@H](CN(C)C(=O)Nc2cccc4ccccc24)O3)cc1	inactive
C[C@@H]1CCCCO[C@H](CN(C)Cc2ccc3c(c2)OCO3)[C@H](C)CN([C@H](C)CO)C(=O)c2cc(NC(=O)Nc3ccccc3)ccc2O1	inactive
Cc1cc(C(=O)Nc2cccc3c2O[C@@H](CN(C)S(=O)(=O)c2cccs2)[C@H](C)CN([C@H](C)CO)C3=O)n(C)n1	inactive
Cc1ccc(S(=O)(=O)N(C)C[C@H]2Oc3ccc(NC(=O)Cn4cnnn4)cc3CC(=O)N([C@H](C)CO)C[C@@H]2C)cc1	inactive
C[C@H]1CN([C@@H](C)CO)C(=O)c2cc(NC(=O)C3CC3)ccc2O[C@H]1CN(C)S(=O)(=O)c1ccc(Cl)cc1	inactive
C[C@@H]1CCCCO[C@H](CN(C)C(=O)c2ccccc2)[C@@H](C)CN([C@@H](C)CO)C(=O)c2cc(NS(=O)(=O)c3cccs3)ccc2O1	inactive
Cc1ccc(C(=O)O)c(=O)[nH]1	inactive
CC(C)(C)[S@](=O)N1Cc2cc(C(=O)NCC(F)(F)F)nc(-c3cccc(-c4cccc(F)c4)c3)c2[C@@H]1CCO	inactive
C[C@H]1CN([C@@H](C)CO)S(=O)(=O)c2ccc(C#Cc3ccncc3)cc2O[C@@H]1CN(C)C(=O)Nc1ccc2c(c1)OCO2	inactive
CN1C(=O)[C@@H]2[C@H](N=CN2CCCO)N(C)C1=O	inactive
C[C@@H]1CN([C@@H](C)CO)C(=O)c2cc(NC(=O)Nc3ccccc3)ccc2O[C@@H]1CN(C)C(=O)Nc1ccc(C(F)(F)F)cc1	inactive
C[C@@H]1CCCCO[C@@H](CN(C)C(=O)NC2CCCCC2)[C@@H](C)CN([C@H](C)CO)C(=O)c2cc(NC(=O)Nc3ccc(C(F)(F)F)cc3)ccc2O1	active
CNC1C(O)C(NC)C2OC3(O)C(=O)CC(C)OC3OC2C1O.Cl.Cl (centres undefined)	inactive
C[C@H]1CN([C@@H](C)CO)C(=O)Cc2cc(NC(=O)Cc3cn(C)c4ccccc34)ccc2O[C@H]1CN(C)Cc1ccc(Oc2ccccc2)cc1	active
C=CCN(Cc1ccccc1)C(=O)[C@@H]1N(CCOCCO)C(=O)[C@@H]2[C@H](C(=O)O)[C@@H]3C=C[C@@]21O3	inactive
CC1COC2=C1C(=O)C(=O)c1c2ccc2c1CCCC2(C)C (centres undefined)	active
C[C@@H]1CCCCO[C@@H](CN(C)CC2CCCCC2)[C@@H](C)CN([C@@H](C)CO)C(=O)c2cc(NC(=O)Nc3ccc(F)cc3)ccc2O1	inactive
COc1ccc(S(=O)(=O)N(C)C[C@H]2Oc3ncc(C#CC4(O)CCCC4)cc3C(=O)N([C@@H](C)CO)C[C@@H]2C)cc1	inactive
COc1ccccc1NC(=O)N(C)C[C@H]1OCc2ccccc2-c2c(n(C)c3ccccc23)C(=O)N([C@H](C)CO)C[C@H]1C	inactive
COc1ccc(NC(=O)Nc2cccc3c2O[C@@H](CN(C)Cc2ccc(Oc4ccccc4)cc2)[C@H](C)CN([C@H](C)CO)C3=O)cc1	inactive

SMILES	cytotoxicity call
O=C(NCCN1CCOCC1)[C@@H]1c2ccccc2C(=O)N(Cc2cc(C(F)(F)F)cc(C(F)(F)F)c2)[C@H]1c1ccc(CO)cc1	inactive
COc1ccc(-c2oc3cc(O[C@@H]4O[C@@H](C)[C@H](O)[C@@H](O)[C@H]4O)cc(O)c3c(=O)c2O[C@@H]2O[C@H](CO)[C@@H](O)[C@H](O)[C@H]2O)cc1	inactive
C[C@@H]1CN([C@H](C)CO)C(=O)c2cc(NC(=O)NC3CCCCC3)ccc2O[C@@H]1CN(C)Cc1ccc(Oc2ccccc2)cc1	inactive
COc1ccc(S(=O)(=O)N(C)C[C@@H]2Oc3ccc(NC(=O)Nc4cc(Cl)cc(Cl)c4)cc3CC(=O)N([C@@H](C)CO)C[C@@H]2C)cc1Cl	active
COc1ccc(S(=O)(=O)N(C)C[C@H]2Oc3c(NC(=O)c4cc(C)nn4C)cccc3C(=O)N([C@H](C)CO)C[C@H]2C)cc1	inactive
COc1cc(/C=C/C(=O)N2CCC=CC2=O)cc(OC)c1OC(=O)CCCCCCCCCCC(=O)Oc1c(OC)cc(/C=C/C(=O)N2CCC=CC2=O)cc1OC	inactive
Cc1ccc(NC(=O)c2ccc(CN3CCN(C)CC3)cc2)cc1Nc1nccc(-c2cccnc2)n1	inactive
Cn1cc(C(F)(F)F)ccc1=S	inactive
C[C@H]1CN([C@@H](C)CO)C(=O)c2cc(NC(=O)CCCCCC(=O)Nc3ccccc3N)ccc2O[C@H]1CN(C)Cc1ccc(-c2ccccc2)cc1	inactive
C[C@H]1CN([C@@H](C)CO)C(=O)Cc2cc(NC(=O)Cc3ccccc3)ccc2O[C@H]1CN(C)S(=O)(=O)c1ccccc1	inactive
COc1ccc(CN(C)C[C@H]2OCCCC[C@H](C)Oc3ccc(NS(=O)(=O)c4cccs4)cc3C(=O)N([C@@H](C)CO)C[C@@H]2C)cc1	inactive
C[C@@H]1CN([C@@H](C)CO)C(=O)c2cc(NC(=O)CCCN(C)C)ccc2O[C@H]1CN(C)Cc1ccc2c(c1)OCO2	inactive
O=C(C[C@@H]1C[C@@H]2c3cc(NC(=O)Nc4ccc(C(F)(F)F)cc4)ccc3O[C@@H]2[C@H](CO)O1)NCc1cc(F)ccc1F	inactive
COc1ccc(NC(=O)Nc2ccc3c(c2)C(=O)N([C@H](C)CO)C[C@@H](C)[C@@H](CN(C)CC2CCCCC2)OCCCC[C@@H](C)O3)cc1	active
COc1ccccc1C#Cc1ccc2c(c1)O[C@H](CN(C)Cc1cncnc1)[C@H](C)CN([C@H](C)CO)S2(=O)=O	inactive
C[C@@H]1CN([C@@H](C)CO)C(=O)c2ccccc2-c2ccccc2CO[C@@H]1CN(C)Cc1ccccc1C(F)(F)F	inactive
CC(=O)n1cc([C@H]2C=C(C(=O)NCc3ccccc3)O[C@@H](OCc3ccc(CO)cc3)C2)c2ccccc21	inactive
COc1ccc2c3c([nH]c2c1)[C@H](CO)N(C[C@]13CCN(CC1)C(=O)Nc1cccc(c1)F)C(=O)c1ccc(cc1)F	inactive
Cc1noc(C)c1NC(=O)Nc1ccc2c(c1)C(=O)N([C@H](C)CO)C[C@@H](C)[C@H](CN(C)Cc1ccc(Cl)c(Cl)c1)OCCCC[C@@H](C)O2	inactive
Cc1noc(C)c1NC(=O)Nc1ccc2c(c1)C(=O)N([C@H](C)CO)C[C@@H](C)[C@@H](CN(C)S(=O)(=O)c1c(C)noc1C)O2	inactive
Cc1noc(C)c1NC(=O)N(C)C[C@H]1Oc2c(NC(=O)NC(C)C)cccc2C(=O)N([C@@H](C)CO)C[C@H]1C	inactive
C[C@@H]1CN([C@@H](C)CO)C(=O)Cc2cc(NC(=O)Nc3ccc(C(F)(F)F)cc3)ccc2O[C@@H]1CN(C)Cc1ccncc1	inactive

SMILES	cytotoxicity call
C[C@@H]1CN([C@H](C)CO)C(=O)c2cc(NC(=O)Nc3ccc(F)cc3)ccc2O[C@@H](C)CCCCO[C@H]1CN(C)Cc1ccccc1	active
C[C@@H]1CN([C@@H](C)CO)C(=O)c2cccc(NC(=O)Nc3ccc(C(F)(F)F)cc3)c2O[C@H]1CN(C)Cc1ccc2c(c1)OCO2	active
Cc1noc(C)c1NC(=O)Nc1ccc2c(c1)C(=O)N([C@@H](C)CO)C[C@H](C)[C@H](CN(C)C(=O)NC(C)C)O2	inactive
C[C@@H]1CCCCO[C@@H](CN(C)Cc2ccccc2)[C@H](C)CN([C@@H](C)CO)C(=O)c2cc(NC(=O)Nc3ccc(C(F)(F)F)cc3)ccc2O1	inactive
COc1ccc2c3c([nH]c2c1)[C@@H](CO)N(CC1CCCCC1)C[C@]13CCN(CC1)C(=O)NC1CCCC1	inactive
CC(=O)N(C)C[C@@H]1Oc2ncc(C#CC(C)(C)O)cc2C(=O)N([C@@H](C)CO)C[C@@H]1C	active
Cc1noc(C)c1NC(=O)N(C)C[C@@H]1Oc2c(NS(C)(=O)=O)cccc2C(=O)N([C@H](C)CO)C[C@H]1C	inactive
CN(C)C(=O)c1ccc(-c2cccc(-c3nc(C(=O)NCc4ccccc4)cc4c3[C@H](CCO)N([S@@](=O)C(C)(C)C)C4)c2)cc1	inactive
COc1cccc2c1C(=O)c1c(O)c3c(c(O)c1C2=O)C[C@](O)(C(=O)CO)C[C@H]3O[C@H]1C[C@@H](N)[C@@H](O)[C@@H](C)O1	active
CS(=O)(=O)N1CC(=O)Nc2ccccc21	inactive
C[C@@H]1CCCCO[C@H](CN(C)Cc2ccc(C(F)(F)F)cc2)[C@@H](C)CN([C@@H](C)CO)C(=O)c2cc(NS(=O)(=O)c3ccc(F)cc3)ccc2O1	inactive
C[C@@H]1CCCCO[C@@H](CN(C)C(=O)C2CCCCC2)[C@H](C)CN([C@H](C)CO)C(=O)c2cc(NC(=O)Nc3ccc(C(F)(F)F)cc3)ccc2O1	inactive
C[C@@H]1CN([C@@H](C)CO)C(=O)CCCn2cc(nn2)CO[C@H]1CN(C)C(=O)Nc1cccc(Oc2ccccn2)c1	inactive
C[C@H](CO)N1C[C@H](C)[C@H](CN(C)Cc2ccc(-c3ccccc3)cc2)Oc2c(NC(=O)Nc3ccccc3)cccc2C1=O	inactive
COc1ccc(CN(C)C[C@H]2OCCCC[C@@H](C)Oc3ccc(NC(=O)Nc4ccc(C(F)(F)F)cc4)cc3C(=O)N([C@@H](C)CO)C[C@H]2C)cc1	active
C[C@@H]1CN([C@H](C)CO)C(=O)c2cccc(NC(=O)Nc3cccc4ccccc34)c2O[C@H]1CN(C)C(=O)Nc1ccccc1	inactive
COc1cccc(S(=O)(=O)N2C[C@H](O)COC[C@@H]3O[C@H](CC(=O)N4CCOCC4)CC[C@H]32)c1	inactive
O=C(N[C@H]1CC=CC[C@H](CC(=O)N(CCO)Cc2ccccc2)C(=O)N[C@H](Cc2ccccc2)COC1=O)OCC1c2ccccc2-c2ccccc21	inactive
C[C@@H]1CN([C@H](C)CO)C(=O)c2cccc(NC(=O)c3ccc(-c4nccs4)cc3)c2O[C@H]1CN(C)S(=O)(=O)c1ccc(Cl)cc1	inactive
C[C@H](CO)N1C[C@H](C)[C@@H](CN(C)Cc2ccccc2)OCCCC[C@H](C)Oc2ccc(NC(=O)Nc3ccc(F)cc3)cc2C1=O	inactive
